Several values for one entry are separate records, joined by “and”; a condition that tells them apart may be missing. Equal values may be shown once. Records with an inconclusive call do not appear. A call without a number means that no potency is given here. Some compounds were tested as several samples or in several runs, with calls that do not always agree. Activity calls are given as the source filed them. Calls come from the whole dose curve; as a rule, active = well fitted inhibition curve with a large enough effect in the repeat runs; inconclusive = weak or mixed curves; inactive = no such curve, though single readings can be large or run the other way.
Potency is the fitted concentration of half-maximal effect.

Sequence of Estrogen receptor (Homo sapiens) (P03372 whole entry, looked up): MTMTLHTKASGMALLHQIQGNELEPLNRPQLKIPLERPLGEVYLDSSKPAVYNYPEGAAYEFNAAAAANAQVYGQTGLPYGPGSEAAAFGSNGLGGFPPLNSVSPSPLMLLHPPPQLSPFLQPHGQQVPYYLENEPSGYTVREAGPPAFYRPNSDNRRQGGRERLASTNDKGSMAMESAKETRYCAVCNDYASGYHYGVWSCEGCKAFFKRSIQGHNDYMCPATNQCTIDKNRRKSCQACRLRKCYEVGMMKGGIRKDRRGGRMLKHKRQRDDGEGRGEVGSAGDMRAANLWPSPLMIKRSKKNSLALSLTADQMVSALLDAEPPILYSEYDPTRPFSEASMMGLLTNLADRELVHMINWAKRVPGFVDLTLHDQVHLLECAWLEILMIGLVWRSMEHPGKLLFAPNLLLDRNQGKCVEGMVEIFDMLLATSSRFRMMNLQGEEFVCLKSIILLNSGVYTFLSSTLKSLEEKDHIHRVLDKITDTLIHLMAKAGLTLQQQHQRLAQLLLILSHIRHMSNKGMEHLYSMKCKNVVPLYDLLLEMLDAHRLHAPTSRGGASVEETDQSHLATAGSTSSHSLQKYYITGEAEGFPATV

The assay addresses Estrogen receptor (Homo sapiens) (UniProt P03372). The assay can be described thus: qHTS assay to identify small molecule antagonists of the estrogen receptor alpha (ER-alpha) signaling pathway using the BG1 cell line in the presence of 0.1 nM 17-beta-estradiol (AID 1259244). Note: nearly all actives have a fitted effect of over 50% in size. The conditions noted are these: VM7Luc4E2 (BG1) ERE-luciferase, antagonist mode, 0.1 nM E2, 22 h; series mostly up to 92.4 µM. From the text:
National Center for Advancing Translational Sciences [NCATS]
NIH Chemical Genomics Center [NCGC]
U.S. Environmental Protection Agency [EPA]
National Institutes of Environmental Health Sciences [NIEHS]
National Toxicology Program [NTP]
U.S. Food and Drug Administration [FDA]
Estrogen receptor (ER), a member of the nuclear hormone receptor plays an important role in development, metabolic homeostasis and reproduction. Two subtypes of ER, ER-alpha and ER-beta, have similar expression patterns with some uniqueness in both types. Endocrine disrupting chemicals (EDCs) and their interactions with steroid hormone receptors like ER causes disruption of normal endocrine function. Therefore, it is important to understand the effect of environmental chemicals in ER signaling pathway. For identifying ER antagonists, VM7Luc4E2 cell line was used to screen against Tox21 compound libraries.
VM7Luc4E2 cell line (provided by Denison MS, University of California) endogenously express full-length ER-alpha and is stably transfected with a plasmid containing four estrogen responsive elements (ERE) upstream of a luciferase reporter gene. The current screening for identification of ER-alpha inhibitors against Tox21 compound libraries used lower concentration (0.1 nM) of 17beta-Estradiol as a stimulator.
Tox21 Assay Protocol Summary:
VM7Luc4E2 cells were cultured in phenol red free assay medium containing 10% charcoal stripped FBS for 5 days prior to the assay. The cells were dispensed at 4,000 cells/well in 4 uL of assay medium into white wall/solid-bottom 1536-well plates (Corning Life Sciences, Corning, NY) using a Multidrop Combi (ThermoFisher Scientific, Waltham, MA) dispenser. After the assay plates were incubated at 37C and 5% CO2 for 24 hr, 23 nL of compounds dissolved in DMSO, positive controls or DMSO only was transferred to the assay plates by a Pintool station (Kalypsys, San Diego, CA). The transfer of compounds was followed by the addition of 1 uL of 0.1 nM (final concentration) agonist (17beta-Estradiol)/assay medium using a Flying Reagent Dispenser (FRD, Aurora Discovery, San Diego, CA). The plates were incubated at 37C and 5% CO2 for 22 hr. For luciferase reporter gene assay, 4 uL of ONE-Glo reagent (Promega Corporation, Madison, WI) was added to each well using the FRD and after 30 min incubation at room temperature luminescence intensity was measured using ViewLux plate reader (PerkinElmer, Shelton, CT).
(In general: qHTS replaces the single test concentration by a dilution series.)
For `Oc1ccc(Cl)cc1Sc1cc(Cl)ccc1O`, the Potency was 30.6 µM (active) and 29.8 µM (active).

With `CSc1cnc(C)cn1`, the Potency result is “inactive”.

Turning to `CC1=NC(C)OC1C` (stereo not given), the Potency entry is “inactive”.

As to `O=C(c1ccc(O)cc1O)c1ccc(O)cc1O`, the Potency entry is “inactive”.

Turning to `CCCCCCCCCCCCCCCCCC[N+](C)(C)C`, the Potency is 54.6 µM (active).

For the compound `CS(=O)(=O)CCNCc1ccc(-c2ccc3ncnc(Nc4ccc(OCc5cccc(F)c5)c(Cl)c4)c3c2)o1`, the Potency was 29.8 µM (active).

Take `CCCCCCCCCCCC[N+](C)(C)CCCCCCCCCCCC`: the Potency was 30.6 µM (active).

Consider `CCN(CCC#N)c1ccc(N=Nc2c(Cl)cc([N+](=O)[O-])cc2Cl)cc1`, for which the Potency result was “inactive”.

With `Oc1cc2ccccc2c2ccccc12`, the Potency was 15.4 µM (active).

With `O=S1(=O)CC(Cl)(Cl)C(Cl)(Cl)C1`, the Potency was 21.7 µM (active).

`CCCCCOC(=O)CCCC`: the Potency entry was “inactive”.

For `Fc1ccc([C@@H]2CCNC[C@H]2COc2ccc3c(c2)OCO3)cc1`, the Potency result was “inactive”.

Take `COc1cccc2c1C(=O)c1c(O)c3c(c(O)c1C2=O)C[C@@](O)(C(=O)CO)C[C@@H]3O[C@H]1C[C@H](N)[C@H](O[C@@H]2CCCCO2)[C@H](C)O1`: the Potency result was “inactive”.

Regarding `Clc1ccccc1C(c1ccccc1)(c1ccccc1)n1ccnc1`, the Potency is 24.3 µM (active) and inactive.

`CN(C)[C@@H]1C(=O)C(C(N)=O)=C(O)[C@@]2(O)C(=O)C3=C(O)c4c(O)cccc4C[C@H]3C[C@@H]12`: the Potency entry was “inactive”.

Turning to `Cc1onc(-c2ccccc2Cl)c1C(=O)N[C@@H]1C(=O)N2[C@@H]1SC(C)(C)[C@@H]2C(=O)O`, the Potency result was “inactive”.

On to `CCCCCCCC(=O)[O-].CCCCCCCC(=O)[O-].[Zn+2]`, for which the Potency result is “inactive”.

Consider `CCCC/C=C/CCCCO`, for which the Potency entry is “inactive”.

As to `C=C(C)C(=O)OCC(O)COc1ccc(C(C)(C)c2ccc(OCC(O)COC(=O)C(=C)C)cc2)cc1` (stereo not given), the Potency was 21.7 µM (active).

As to `CC(C)C(C)(C)C(C)(C)C(C)(C)S`, the Potency result is “inactive”.

Take `O=c1cccccc1O`: the Potency entry was “inactive”.

Take `NNC(=O)c1cccc(C(=O)NN)c1`: the Potency result was “inactive”.

Take `Nc1ccc2c3c(cccc13)-c1ccccc1-2`: the Potency result is “inactive”.

On to `Oc1ccc(N=Nc2ccccc2)cc1`, for which the Potency result was “inactive”.

Turning to `Cc1nc(-c2ccc3c(c2)CCN(CCC2CCC(NC(=O)/C=C/c4ccc(F)cc4)CC2)CC3)no1` (stereo not given), the Potency result was “inactive”.

In the case of `CNCc1cc(F)ccc1Oc1ccc(Cl)c(Cl)c1`, the Potency is 54.5 µM (active).

Turning to `Cc1cc(C2CCCCC2)n(O)c(=O)c1`, the Potency is 6.68 µM (active).

As for `Nc1nc2ccccc2n1Cc1ccc(F)cc1`, the Potency is 10.6 µM (active).

For `CCCCCCCC/C=C\CCCCCCCCOCCO`, the Potency was 2.51 µM (active).

Consider `C[n+]1cc2c3c(ccc2c2ccc4cc5c(cc4c21)OCO5)OCO3`, for which the activity change, negative = inhibition was -84.3% [at 19 µM] (inactive).

Take `CC[C@@]1(O)C(=O)OCc2c1cc1n(c2=O)Cc2c-1nc1ccccc1c2/C=N/OC(C)(C)C`: the Potency is 0.188 µM (active).

For `CC(=O)N1CCN(c2ccc(OC[C@H]3CO[C@](Cn4ccnc4)(c4ccc(Cl)cc4Cl)O3)cc2)CC1`, the Potency is 27.3 µM (active).

Turning to `CC1(C)CCC(C)(C)c2cc(C(=O)Nc3ccc(C(=O)O)cc3)ccc21`, the Potency result was “inactive”.

`O=C1c2ccccc2Cc2ccccc21`: the Potency result is “inactive”.

Regarding `CCC(CN)=C(c1ccccc1)c1ccccc1`, the Potency entry was “inactive”.

Consider `O=Cc1cc(O)ccc1Br`, for which the Potency result was “inactive”.

With `Cc1cc(O)c(C(C)(C)C)cc1Sc1cc(C(C)(C)C)c(O)cc1C`, the Potency was 30.6 µM (active).

As to `Cc1cccc(N(C)C(=S)Oc2ccc3c(c2)C2CCC3C2)c1` (stereo not given), the Potency result is “inactive”.

Turning to `CCN1/C(=C/C=C/c2sc3ccccc3[n+]2CC)Sc2ccccc21`, the Potency is 0.58 µM (active).

Take `O=C(O)c1ccc(Cl)c(Cl)c1`: the Potency entry is “inactive”.

The record behind these values is PubChem BioAssay (Tox21).
